# Tau fluor counter = counter-screen for tau fibril formation inhibitors. Potency, µM (series often up to 57.7 µM). tau K18 P301L Alexa594 fluorescence, heparin fibrillization. AID 1463. 0.93% of 280,000 active; also: nearly all actives have a fitted effect of over 55% in size
#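 Human K18 P301L tau (15 uM unlabeled plus 0.24 uM Alexa 594-labeled, final) in 100 mM sodium acetate pH 7 was mixed with compound and 20 uM heparin and incubated 6 hr at 37 C.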
# Tau ThT inhib = blocks human tau fibril formation measured by thioflavin T. P10636. recombinant tau K18 P301L, heparin-induced fibrillization, ThT fluorescence. Potency, µM (highest dose often 57.4 µM), usual class: inhibitors. 2.1% of 270,000 active; also: nearly all actives have a fitted effect of over 55% in size
#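 ThT emission at 510 nm, taken 1 hr after adding 30 uM dye, quantifies aggregates formed when 20 uM heparin acts on human tau K18 P301L for 6 hr at 37 C.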
# USP1 inh = blocks the human USP1/UAF1 deubiquitinase complex | Potency, µM (top dose mostly 57.1 µM), most hits filed as inhibitors | O94782 | 0.23% of 390,000 active | recombinant USP1/UAF1, Ub-Rhodamine cleavage fluorescence; also: nearly all actives have a fitted effect of over 60% in size
#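 USP1/UAF1 complex at 1 nM was preincubated with compound for 15 min at room temperature, then Ub-Rho substrate (150nM final) was added. Fluorescence (480/540 nm) was read kinetically, 6 reads every 60 seconds.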
# Coupling enz = counter-screen for Giardia aldolase inhibitors: coupling enzyme system | coupling enzyme system counterscreen, AmpLite Red fluorescence | activity change, negative = inhibition, % at 58.2 µM, hits read low | 0.67% of 290,000 active; in the data active = activity change below about -30%
#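 First, compound is pin-transferred into glyceraldehyde-3-phosphate coupling-enzyme reagent at 57.5 uM final and held 10 min at RT. Next, substrate, coupling system and AmpLite Red are added. After 20 min RT, fluorescence (525/598 nm) is read.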
# Tau FP inhib = tau fibrillization inhibition (FP); P10636; K18 P301L tau heparin fibrillization, Alexa594 FP, 6 h; Potency, µM (doses to about 57.7 µM), usual class: inhibitors; 0.39% of 280,000 active; also: nearly all actives have a fitted effect of over 55% in size
#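 Steps: dispense K18 P301L tau (15 uM plus 0.24 uM Alexa 594 tracer, final) in pH 7 sodium acetate; add compound; add heparin (20 uM final); incubate 6 hr, 37 C; add ThT (30 uM final); after 1 hr ambient, read FP.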
# Numbers stand for hits; . = inactive; ? = inconclusive; / = no result given; [ ] = dose if it differs, or a comment. Sampled rows, rich in hits. Any-hit rate of the full collection: about 2.3%. Unless noted, calls follow the shape of the dose curve; as a rule, active = well fitted curve in the direction sought with a large enough effect; inconclusive = small, poorly fitted or top-dose-only effect, or another doubt; inactive = no such curve, though single readings can be large; an effect the other way counts as inactive or inconclusive.
SMILES,Tau fluor counter,Tau ThT inhib,USP1 inh,Coupling enz,Tau FP inhib
Cc1cc(-c2ccccc2)nc(N/N=C/c2ccc([N+](=O)[O-])cc2)n1,?,7.08µM,.,.,.
O=Cc1ccc(-c2cccs2)s1,/,/,.,/,/
Cc1cccc(CCNC(=O)c2nc(-c3ccc(Cl)cc3)n3c2CCCCC3)c1,.,.,?,/,.
Cc1ccnc(N/C=C(\C#N)c2nc(-c3cccc(Br)c3)cs2)c1,.,?,22µM,.,.
CCOC(=O)C1=C(Cc2ccc(F)cc2)C(=O)c2ccccc2C1=O,?,10µM,.,-57.1,15.8µM
Cc1cc(O)ccc1Nc1nc2ccccc2nc1Nc1ccc(O)cc1C,13µM[quencher],14µM,.,.,?
COc1cc(NC(=O)c2cc3c(s2)-c2ccccc2OC3)cc(OC)c1OC,6.3µM[quencher],?,.,/,.
CN(C)c1ccc(C(c2nnnn2C(C)(C)C)N2CCN(C(=O)c3ccco3)CC2)cc1 (stereo not drawn),?,15.8µM,.,.,.
CC(C)c1ccc(/C=C/C(=O)n2nnc3ccccc32)cc1,.,20µM,.,.,?
O=C(N/N=C/c1ccc(O)cc1)c1cccc(N/N=C/c2ccc(O)cc2)c1,14µM[quencher],5µM,.,.,.
CCOc1ccccc1N(C)C(=O)C1CCCN(c2ncnc3onc(-c4ccc(F)cc4)c23)C1 (stereo not drawn),.,.,.,/,.
COc1ccc(C(=O)N/N=C/c2ccc(N3CCOCC3)o2)cc1OC,.,?,.,-35,.
CC1(OC(=O)C2CCCC2)C(=O)C=C2C=C(c3ccsc3)N(Cc3ccc4c(c3)OCO4)C=C2C1=O (stereo not drawn),.[11.6 µM],?,.,.,.[11.6 µM]
O=C(COC(=O)c1cccc(NC(=O)c2ccc(Br)cc2)c1)c1ccc(Cl)cc1,.,.,.,/,?
COc1cc(C)c(CNc2ccc(OC)c(OC)c2)cc1C,?,?,/,-31.0,.
COc1ccc(C(=O)/C=C/c2ccccc2F)c(OC(=O)c2ccc([N+](=O)[O-])cc2)c1,?,?,.,.,.
Fc1ccc(-c2cnn3c(-c4ccncc4)ccnc23)cc1,.,3.16µM,.,.,.
COc1ccc(-c2cc(C(F)(F)F)n3nc(-c4ccc(Cl)cc4)cc3n2)cc1OC,.,.,.,/,.
CCN1CCN(Cc2ccc(NC(=O)c3cc(NC(=O)C(=O)c4c[nH]c5ccccc45)cc(OC)c3)cc2C(F)(F)F)CC1,?,.,.,.,14µM
CC(=O)Nc1ccc(Nc2cc(C)nc3c(-c4ccccc4)cnn23)cc1,16µM[quencher],?,.,.,.
Cc1ccc(C)c(NC(=O)c2cc(S(=O)(=O)N3CCCCCC3)ccc2F)c1,.,.,.,/,?
Cc1ccc(CNS(=O)(=O)c2ccc3[nH]c4c(c3c2)CCCCC4)cc1,?,.,.,/,?
O=S1(=O)C=C(Sc2nc3ccccc3s2)c2ccccc21,.,10µM,.,.,?
Nc1nsc2ccccc12,.,13µM,.,.,?
CC(C)N1CCc2c(sc(NC(=O)c3ccc(C(=O)c4ccccc4)cc3)c2C(N)=O)C1,/,/,.,/,/
SMILES,Tau fluor counter,Tau ThT inhib,USP1 inh,Coupling enz,Tau FP inhib
Cc1ccc(CCNC(=O)Cn2nc(-c3ccc(C)cc3)ccc2=O)cc1,.,.,.,/,.
Cn1nnc(NC(=S)NC(=O)c2ccco2)n1,.,.,.,-43,.
CCN(CC)CCCNC(=O)Cn1nc(C)n2c(cc3sccc32)c1=O,.,.,.,/,.
O=[N+]([O-])c1ccc(N2CCCC2)cc1NC1CC1,.,14µM,.,.,.
COc1ccc(-c2nc(SCC(=O)Nc3ccc4c(c3)OCCO4)c(-c3ccc(C)cc3)[nH]2)cc1OC,7.94µM[quencher],?,.,/,.
O=C(NCCc1ccccc1)c1ccc(NCC2CCCO2)c([N+](=O)[O-])c1 (stereo not drawn),.,16µM,.,.,.

# Screening data: PubChem, National Center for Advancing Translational Sciences (NCATS)
